80 compounds from PubChem BioAssay AID624300 (Southern Research Specialized Biocontainment Screening …, 2012) can be followed below.

Screen size: about 2,400 compounds; about 360 (15%) were called active.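 The calls were made as follows: active = viability falls under 70% at one or more tested concentrations, taken as toxicity; inactive = viability stays over 70% at every dose.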 A selection follows. A call without a number means that no potency is given here. Potency and affinity values are given separately.

A short description of this test: viability loss in HeLa cells – cytotoxicity control for MgcRacGAP inhibitor project, dose response (AID 624300). The note with it: CellTiter-Glo luminescence, 24 h; series mostly up to 100 µM. For orientation: Cellular ATP, detected with luciferase, serves as a proxy for viable cell number.
Consider `CCc1ccc(NC(=O)CNCc2ccc(OC)c(OC)c2)cc1`, for which the result was inactive.

Regarding `CCOc1ccccc1/C=c1\sc2ncnn2c1=O`, the call was inactive.

Take `Cn1c(=O)[nH]c(N)c(Br)c1=O`: the outcome was inactive.

For the compound `O=C(COc1ccccc1)NCC(=O)N/N=C/c1ccc(O)cc1O`, the result was inactive.

As for `O=Nc1ccc(NOC(=O)c2ccccc2)cc1`, the compound was classed as inactive.

Take `Nc1ccc2c(c1)Nc1ccccc1CC2`: the outcome was inactive.

Regarding `CCN1CCN(CCOc2ccccc2OCc2ccccc2)CC1`, the compound was called inactive.

For the compound `COc1cc(/C=N/Nc2nc(C)cc(C)n2)ccc1O`, the outcome was inactive.

Take `COc1cc(/C=N/NC(=O)C(C)n2nnc3ccccc32)ccc1O` (stereo not given): the outcome was inactive.

Take `COc1cc(/C=N/Nc2ccc(C(=O)O)cc2)ccc1O`: the result was inactive.

Take `COc1cc(/C=N/Nc2nc(N3CCCC3)nc(N3CCCC3)n2)ccc1O`: the result was inactive.

On to `Oc1ccc(/C=N/Nc2ncnc3nc[nH]c23)cc1`, for which the outcome was inactive.

As for `Oc1ccc(/C=N/Nc2ncc(Cl)cc2Cl)cc1`, the outcome was inactive.

On to `O=C(O)C1CCCCC1C(=O)Nc1ccc(S(=O)(=O)N2CCOCC2)cc1` (stereo not given), for which the compound was classed as inactive.

On to `Cc1ccn2c(=S)[nH]nc2c1`, for which the compound was classed as inactive.

For `Oc1cc(Br)ccc1C=Nc1ccc(N2CCCCC2)cc1`, the compound was classed as inactive.

Consider `COc1ccccc1CNCC(=O)Nc1ccc(N(C)C)cc1`, for which the compound was classed as inactive.

As for `O=C(N/N=C/c1ccc(O)cc1)Nc1cccc2nsnc12`, the outcome was inactive.

As to `Cc1csc(=O)n1CC(=O)OC(C)C(=O)Nc1ccc(N(C)C)cc1` (stereo not given), the result was inactive.

As for `CCN(Cc1ccccc1)c1ccc(/C=N/N2CCOCC2)cc1`, the outcome was inactive.

For `C=CCn1c(SCC(=O)Nc2ccc(O)cc2)nc2sc(CC)cc2c1=O`, the compound was called inactive.

Regarding `Brc1ccccc1OCCCCCN1CCOCC1`, the compound was called inactive.

For `C=CCNC(=O)CN1CCN(C(c2ccccc2)c2ccccc2)CC1`, the result was inactive.

With `COc1ccc(NC2CCCN(C(=O)c3ccc(C(C)=O)s3)C2)cc1` (stereo not given), the call was inactive.

Turning to `CN=c1scc(C)n1/N=C/c1ccc(O)cc1`, the result was inactive.

For the compound `Cc1cc(Br)cc(C=Nc2ccc(N3CCOCC3)cc2)c1O`, the result was inactive.

Turning to `O=C(c1cccc(Cl)c1)N1CCN(C2CCCCC2)CC1`, the compound was classed as inactive.

Turning to `Cc1c(Cl)cccc1NC(=S)Nc1ccc2[nH]c(=O)[nH]c2c1`, the compound was called inactive.

For `Cc1ccc(OCCN2CCN(C)CC2)c([N+](=O)[O-])c1`, the compound was classed as inactive.

For `O=C(CSc1nnnn1C1CC1)N1CCN(c2ccc(O)cc2)CC1`, the compound was classed as inactive.

With `CCC(C)N1CCN(C(=O)c2cccs2)CC1` (stereo not given), the outcome was inactive.

As for `Oc1ccc(Nc2ncnc3c2oc2ccccc23)cc1`, the outcome was inactive.

In the case of `O=c1oc2ccccc2cc1-c1csc(Nc2ccc(O)cc2)n1`, the call was inactive.

As to `OC1CNc2c(ccc3ccccc23)C1` (stereo not given), the result was inactive.

As for `OCCN1CCN(Cc2ccc3ccccc3c2)CC1`, the compound was called inactive.

Take `O=[N+]([O-])c1ccc(N2CCN(CCOCCO)CC2)c([N+](=O)[O-])c1`: the compound was classed as inactive.

On to `COc1ccc(OCCOCCN2CCN(C)CC2)cc1`, for which the call was inactive.

Consider `CC(CCN1CCN(CCO)CC1)c1ccccc1` (stereo not given), for which the call was inactive.

With `COc1ccc(O)c(/C=N/NC(=O)c2c(C)nnn2-c2nonc2N)c1`, the compound was called inactive.

For `c1ccc(CC2CCN(Cc3ccccn3)CC2)cc1`, the compound was called inactive.

For `CCC1(c2ccccc2)NC(=O)N(CC(=O)Nc2ccc(N3CCCC3)cc2C)C1=O` (stereo not given), the call was inactive.

Turning to `CCOC(=O)c1c(C)[nH]c(C(=O)CN2CCN(CC)CC2)c1C`, the call was inactive.

Take `CCOC(=O)C1=C(C)Nc2ccc(C)cc2S1`: the call was inactive.

For `COC(=O)c1cc(NCc2cccs2)ccc1N1CCOCC1`, the result was inactive.

For `COc1cc(CNc2ccc(N3CCN(C(C)=O)CC3)cc2)ccc1OCc1ccccc1`, the result was inactive.

In the case of `COc1cc(CNc2ccc3[nH]c(=O)[nH]c3c2)ccc1OCc1ccccc1`, the compound was classed as inactive.

For the compound `O=C(N/N=C/c1ccc(O)c2ccccc12)c1cccnc1`, the call was inactive.

Take `Cc1nc(N)sc1-c1ccccc1`: the result was inactive.

Regarding `COc1cc(Br)c(CNc2cc(C)ccc2C)cc1OC`, the call was inactive.

Consider `COc1ccccc1/C=C1/C(=O)N(c2ccccc2)N=C1C`, for which the compound was called inactive.

As for `CC1=NN(c2cccc(C(=O)O)c2)C(=O)/C1=C\C=C\c1ccco1`, the compound was called inactive.

Turning to `Cc1c(N2C(=O)/C(=C\c3ccc(N(C)C)cc3)N(C)C2=S)c(=O)n(-c2ccccc2)n1C`, the compound was classed as inactive.

`CC1=NN(c2ccc(C(=O)O)cc2)C(=O)/C1=C\c1ccc(OC(=O)c2cccs2)cc1`: the compound was classed as inactive.

As for `Cc1ccc(N2C(S)=C(C#N)C(=O)NC2c2ccco2)cc1` (stereo not given), the call was inactive.

In the case of `CCOc1cc(/C=N/NC(=O)C(=O)N2CCCC2)ccc1O`, the call was inactive.

In the case of `Oc1ccc2ccccc2c1Br`, the compound was classed as inactive.

As for `CC[n+]1c(/C=C/N(C)c2ccccc2)oc2ccc(Cl)cc21`, the result was inactive.

As for `CC(=O)N1CCN(c2ccc(NCc3ccco3)cc2)CC1`, the compound was called inactive.

In the case of `O=C(O)c1ccc(COc2ccccc2C=C2C(=O)c3ccccc3C2=O)cc1`, the compound was called inactive.

As to `CCN(CC)c1ccc(/C=C2\C(=O)c3ccc(C(=O)O)cc3C2=O)cc1`, the compound was called inactive.

Take `Cc1cc(-c2n[nH]c(=S)n2/N=C/c2ccccc2[N+](=O)[O-])n[nH]1`: the compound was classed as inactive.

Consider `Cc1cccn2c(=S)[nH]nc12`, for which the call was inactive.

Turning to `OCC1CCCN(C(=S)Nc2ccc(Nc3ccccc3)cc2)C1` (stereo not given), the compound was classed as inactive.

With `Nc1ccc(Nc2ccncc2)cc1`, the compound was called inactive.

As to `Cc1c(O)ccc(NC(=O)/C=C/c2ccccc2)c1C`, the compound was classed as inactive.

Turning to `Cc1ccc(/C=C/C(=O)Nc2ccc([N+](=O)[O-])c(NC(=O)/C=C/c3ccc(C)o3)c2)o1`, the call was inactive.

For the compound `C/C(=N/NC(=O)CSc1nc2ccccc2n1C)c1ccc(O)cc1`, the compound was called inactive.

For `CCOC(=O)C(Cc1ccccc1)C(=O)Nc1ccc(N(CC)CC)cc1` (stereo not given), the compound was called inactive.

`CCOC(=O)/C(C#N)=C\c1ccc(O)c(OC)c1`: the compound was called inactive.

As to `CCOc1c(C=C(C#N)C#N)c2ccccc2n1CC`, the compound was classed as inactive.

As to `COc1ccc(NC2CCCN(C(=O)CCCn3cncn3)C2)cc1OC` (stereo not given), the result was inactive.

As for `O=C(CNC(=O)C1COc2ccccc2O1)N/N=C/c1ccc(O)cc1O` (stereo not given), the result was inactive.

Turning to `Nc1ccc(Nc2nc(-c3ccncc3)cs2)cc1`, the compound was classed as inactive.

Take `CCCCN(C)CCNC(=O)CSCc1ccc(C)cc1`: the compound was called inactive.

For the compound `O=C(Nc1n[nH]c(=S)s1)c1ccco1`, the outcome was inactive.

Turning to `CN(Cc1ccccc1)Cc1c(O)ccc2ccccc12`, the outcome was inactive.

On to `COc1ccc(CN2CCC(C(N)=O)CC2)cc1OCc1ccccc1`, for which the result was inactive.

Regarding `COC(=O)c1cc(NCc2ccccc2F)ccc1N1CCOCC1`, the result was inactive.

For `COc1cc2cc(NC(C)=O)cc(NCc3ccccc3)c2cc1OC`, the outcome was inactive.

Turning to `COc1ccc(CN2CCN(Cc3ccc4ccccc4c3)CC2)cc1OC`, the call was inactive.
